Experimental findings from PubChem BioAssay (Tox21) are described below.

Values without a mark were called inactive. Records with an inconclusive call do not appear. Activity calls are given as the source filed them. The call rests on the fitted dose curve; in most records, active means well fitted curve in the direction sought with a large enough effect in the repeat runs; inconclusive means weak or mixed curves; inactive means no such curve, though single readings can be large; an effect the other way counts as inactive or inconclusive.

Experiment [1] can be described thus: Caspase-3/7 induction in HepG2 cells by small molecules, qHTS assay (AID 1346978). Further: nearly all actives have a fitted effect of over 15% in size. The procedure, abridged: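 Caspase-3/7 induction was measured by Caspase-Glo 3/7 luminescence (30 min, room temperature) after a 17 hr compound exposure of wild-type HepG2 cells seeded at 2,000 per well and pre-incubated 5 hr.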
On the technique in general: qHTS replaces the single test concentration by a dilution series.

The nature of experiment [2]: Caspase-3/7 induction in CHO-K1 cells by small molecules, qHTS cell viability counter screen (AID 1346979). Further: nearly all actives have a fitted effect of over 35% in size. Further: potency means the concentration at half of the fitted maximal effect. The gist of the method:
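CHO-K1 wt, 1,500 cells/well; 5hr pre-incubation 37C/5% CO2; compound pin transfer (DMSO); 16hr exposure; CellTiter-Fluor added, 1hr, fluorescence read.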

Experiment [3] is described as follows: Caspase-3/7 induction in CHO-K1 cells by small molecules, qHTS assay (AID 1346980). Further: nearly all actives have a fitted effect of over 15% in size. The gist of the method: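 Luminescent Caspase-Glo 3/7 read (30min, room temperature) quantified apoptosis induction. Cells were wild-type CHO-K1, treated with compound for 17hr at 37 C and 5% CO2.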
A short description of experiment [4]: Caspase-3/7 induction in HepG2 cells by small molecules, qHTS cell viability counter screen (AID 1346981). Further: nearly all actives have a fitted effect of over 30% in size. Further: potency means the concentration at half of the fitted maximal effect. The procedure, abridged: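 Wild-type HepG2 cells (2,000/well) were allowed to settle for 5 hr at 37 C, 5% CO2, then dosed with compounds in DMSO by pin transfer. After 16 hr at 37 C, CellTiter-Fluor was added and fluorescence read 1 hr later.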
For experiment [5], the target named is Nuclear receptor subfamily 1 group I member 2 (Homo sapiens) (UniProt O75469). Nature of the experiment: Human pregnane X receptor (PXR) small molecule agonists, qHTS assay (AID 1346982). Further: nearly all actives have a fitted effect of over 35% in size. Further: potency means the concentration at half of the fitted maximal effect. The gist of the method: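 PXR-Luc HepG2 cells (CYP3A4 promoter-driven luciferase) were seeded in medium with 5% charcoal-stripped FBS, left 5 hr at 37 C, then exposed to compounds in DMSO for 24 hr. Luminescence was read after ONE-Glo addition.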

Experiment [6] deals with Cytochrome P450 2D6 (Homo sapiens) (UniProt P10635). Nature of the experiment: Cytochrome P450 Family 2 Subfamily D Member 6 (CYP2D6) small molecule antagonists: luciferase reporter qHTS assay (AID 1671196). Further: nearly all actives have a fitted effect of over 50% in size. Further: potency means the concentration at half of the fitted maximal effect. The gist of the method:
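CYP2D6 enzyme–substrate mix was held with compound for 10 min at room temperature, then NADPH regeneration solution was added and the reaction ran 1 h at room temperature. Luciferin product was detected by luminescence after 20 min with detection reagent.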
(In a reporter assay the amount or activity of a reporter protein is the signal.)

Experiment [7] addresses Cytochrome P450 2C19 (Homo sapiens) (UniProt P33261). Nature of the experiment: Cytochrome P450 Family 2 Subfamily C Member 19 (CYP2C19) small molecule antagonists: luciferase reporter qHTS assay (AID 1671197). Further: nearly all actives have a fitted effect of over 65% in size. Further: potency means the concentration at half of the fitted maximal effect. The gist of the method: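 Inhibition of CYP2C19 was scored from loss of luminescence in a P450-Glo proluciferin substrate assay, NADPH-started and run 1 h at 37C, with ketoconazole as positive control.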

Experiment [8] concerns the target Cytochrome P450 2C9 (Homo sapiens) (UniProt P11712). Nature of the experiment: Cytochrome P450 Family 2 Subfamily C Member 9 (CYP2C9) small molecule antagonists: luciferase reporter qHTS assay (AID 1671198). Further: nearly all actives have a fitted effect of over 50% in size. Further: potency means the concentration at half of the fitted maximal effect. The procedure, abridged: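 Enzyme-substrate mix preincubated with compound 10 min at room temperature; reaction started with NADPH regeneration solution, 1 h 37C. Luminescent luciferin product read after 20 min detection reagent.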

Experiment [9] addresses Cytochrome P450 1A2 (Homo sapiens) (UniProt P05177). Nature of the experiment: Cytochrome P450 Family 1 Subfamily A Member 2 (CYP1A2) small molecule antagonists: luciferase reporter qHTS assay (AID 1671199). Further: nearly all actives have a fitted effect of over 50% in size. Further: potency means the concentration at half of the fitted maximal effect. The procedure, abridged:
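Human CYP1A2 activity measured with a P450-Glo proluciferin substrate; compounds in DMSO preincubated 10 min at room temperature with enzyme-substrate mix, then NADPH regeneration system added for 1 h. Luciferin detection reagent, 20 min, luminescence read.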

The target in experiment [10] is Voltage-gated inwardly rectifying potassium channel KCNH2 (Homo sapiens) (UniProt Q12809). Nature of the experiment: Human Ether-a-go-go-Related Gene (hERG) channel small molecule antagonists: fluorescence cell-based qHTS assay (AID 1671200).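 Further: hERG-expressing U2OS cells given a thallium stimulus after FluxOR II dye loading; series mostly up to about 77 µM; nearly all actives have a fitted effect of over 50% in size.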 The procedure, abridged: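 Read-out: thallium influx as a surrogate for potassium, tracked as fluorescence (480 nm ex/540 nm em) every second for 2 min after Stimulus Buffer addition in dye-loaded hERG-U2OS cells.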
For orientation: Block of hERG is tested as a sign of cardiac risk.

In experiment [11] the target is Cytochrome P450 3A4 (Homo sapiens) (UniProt P08684). Nature of the experiment: Cytochrome P450 Family 3 Subfamily A Member 4 (CYP3A4) small molecule antagonists: luciferase reporter qHTS assay (AID 1671201). Further: nearly all actives have a fitted effect of over 50% in size. Further: potency means the concentration at half of the fitted maximal effect. The gist of the method: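 Luminescent readout (RLU) proportional to CYP3A4 activity, from luciferin generated off a proluciferin substrate. Enzyme–substrate mix plus compound 10 min at room temp, NADPH regeneration 1 h, detection reagent 20 min.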

For experiment [12], the target named is Nuclear receptor subfamily 1 group I member 2 (Homo sapiens) (UniProt O75469). Nature of the experiment: CYP3A4 induction through human pregnane X receptor (PXR) by small molecules, qHTS assay (AID 1346984). Further: nearly all actives have a fitted effect of over 40% in size. The procedure, abridged:
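DPX-2 cells (HepG2 co-transfected with PXR and CYP3A4 promoter-luciferase) treated with compounds 24 h at 37C; luciferin-IPA CYP3A4 substrate 3uM final added for 3 h, then One-Glo; luminescence read. qHTS format.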

Experiment [13] shares this target. Nature of the experiment: Human pregnane X receptor (PXR) activation by small molecules, qHTS assay (AID 1346985). Further: nearly all actives have a fitted effect of over 40% in size. The gist of the method: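 DPX-2 cells (HepG2 co-transfected with a PXR response element and a CYP3A4-promoter luciferase construct) were seeded at 2,000 per well, rested 5 hr at 37C, then exposed to DMSO-dissolved compounds for 24 hr. Activation was read as luciferase luminescence.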

Chain of Cytochrome P450 2C19 (Homo sapiens) (P33261 whole entry, looked up): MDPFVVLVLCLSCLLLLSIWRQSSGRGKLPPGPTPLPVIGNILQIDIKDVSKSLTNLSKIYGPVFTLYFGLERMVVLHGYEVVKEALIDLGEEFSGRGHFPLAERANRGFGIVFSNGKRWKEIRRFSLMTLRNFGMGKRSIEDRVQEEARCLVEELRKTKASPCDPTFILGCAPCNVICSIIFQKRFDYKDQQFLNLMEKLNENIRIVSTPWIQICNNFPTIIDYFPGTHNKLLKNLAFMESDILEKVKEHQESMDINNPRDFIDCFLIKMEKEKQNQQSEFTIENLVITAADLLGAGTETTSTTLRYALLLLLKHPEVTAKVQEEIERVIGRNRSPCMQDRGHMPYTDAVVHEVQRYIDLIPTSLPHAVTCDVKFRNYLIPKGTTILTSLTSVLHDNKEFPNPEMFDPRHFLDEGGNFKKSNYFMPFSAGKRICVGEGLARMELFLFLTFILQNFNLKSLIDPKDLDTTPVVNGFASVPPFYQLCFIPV
Chain of Cytochrome P450 1A2 (Homo sapiens) (P05177 whole entry, looked up): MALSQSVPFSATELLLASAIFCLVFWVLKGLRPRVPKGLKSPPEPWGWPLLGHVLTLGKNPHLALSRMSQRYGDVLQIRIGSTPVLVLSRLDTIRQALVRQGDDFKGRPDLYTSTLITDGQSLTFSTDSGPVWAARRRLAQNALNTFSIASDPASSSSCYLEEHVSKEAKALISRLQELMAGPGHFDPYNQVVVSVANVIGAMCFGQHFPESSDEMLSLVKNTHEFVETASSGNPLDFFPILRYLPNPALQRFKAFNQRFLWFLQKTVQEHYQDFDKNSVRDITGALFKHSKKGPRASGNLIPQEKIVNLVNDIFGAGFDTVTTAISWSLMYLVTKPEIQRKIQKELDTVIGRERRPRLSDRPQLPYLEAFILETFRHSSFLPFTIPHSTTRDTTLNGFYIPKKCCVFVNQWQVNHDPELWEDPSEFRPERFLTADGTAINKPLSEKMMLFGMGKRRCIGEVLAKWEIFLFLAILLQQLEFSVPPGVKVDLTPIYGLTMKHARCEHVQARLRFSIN
Chain of Cytochrome P450 3A4 (Homo sapiens) (P08684 whole entry, looked up): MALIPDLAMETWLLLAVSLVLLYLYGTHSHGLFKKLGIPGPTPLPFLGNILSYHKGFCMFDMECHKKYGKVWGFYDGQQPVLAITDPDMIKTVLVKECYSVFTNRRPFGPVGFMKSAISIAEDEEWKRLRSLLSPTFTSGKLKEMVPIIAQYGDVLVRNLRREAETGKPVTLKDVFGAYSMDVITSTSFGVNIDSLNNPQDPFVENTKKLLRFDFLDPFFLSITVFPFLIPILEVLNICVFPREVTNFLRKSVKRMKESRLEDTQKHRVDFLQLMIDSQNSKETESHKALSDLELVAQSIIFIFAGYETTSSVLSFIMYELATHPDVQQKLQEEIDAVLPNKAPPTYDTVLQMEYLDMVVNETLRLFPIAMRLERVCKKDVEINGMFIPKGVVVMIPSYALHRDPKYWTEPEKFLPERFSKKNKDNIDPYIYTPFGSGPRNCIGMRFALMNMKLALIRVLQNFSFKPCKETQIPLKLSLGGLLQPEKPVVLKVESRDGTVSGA
Chain of Voltage-gated inwardly rectifying potassium channel KCNH2 (Homo sapiens) (Q12809 whole entry, looked up): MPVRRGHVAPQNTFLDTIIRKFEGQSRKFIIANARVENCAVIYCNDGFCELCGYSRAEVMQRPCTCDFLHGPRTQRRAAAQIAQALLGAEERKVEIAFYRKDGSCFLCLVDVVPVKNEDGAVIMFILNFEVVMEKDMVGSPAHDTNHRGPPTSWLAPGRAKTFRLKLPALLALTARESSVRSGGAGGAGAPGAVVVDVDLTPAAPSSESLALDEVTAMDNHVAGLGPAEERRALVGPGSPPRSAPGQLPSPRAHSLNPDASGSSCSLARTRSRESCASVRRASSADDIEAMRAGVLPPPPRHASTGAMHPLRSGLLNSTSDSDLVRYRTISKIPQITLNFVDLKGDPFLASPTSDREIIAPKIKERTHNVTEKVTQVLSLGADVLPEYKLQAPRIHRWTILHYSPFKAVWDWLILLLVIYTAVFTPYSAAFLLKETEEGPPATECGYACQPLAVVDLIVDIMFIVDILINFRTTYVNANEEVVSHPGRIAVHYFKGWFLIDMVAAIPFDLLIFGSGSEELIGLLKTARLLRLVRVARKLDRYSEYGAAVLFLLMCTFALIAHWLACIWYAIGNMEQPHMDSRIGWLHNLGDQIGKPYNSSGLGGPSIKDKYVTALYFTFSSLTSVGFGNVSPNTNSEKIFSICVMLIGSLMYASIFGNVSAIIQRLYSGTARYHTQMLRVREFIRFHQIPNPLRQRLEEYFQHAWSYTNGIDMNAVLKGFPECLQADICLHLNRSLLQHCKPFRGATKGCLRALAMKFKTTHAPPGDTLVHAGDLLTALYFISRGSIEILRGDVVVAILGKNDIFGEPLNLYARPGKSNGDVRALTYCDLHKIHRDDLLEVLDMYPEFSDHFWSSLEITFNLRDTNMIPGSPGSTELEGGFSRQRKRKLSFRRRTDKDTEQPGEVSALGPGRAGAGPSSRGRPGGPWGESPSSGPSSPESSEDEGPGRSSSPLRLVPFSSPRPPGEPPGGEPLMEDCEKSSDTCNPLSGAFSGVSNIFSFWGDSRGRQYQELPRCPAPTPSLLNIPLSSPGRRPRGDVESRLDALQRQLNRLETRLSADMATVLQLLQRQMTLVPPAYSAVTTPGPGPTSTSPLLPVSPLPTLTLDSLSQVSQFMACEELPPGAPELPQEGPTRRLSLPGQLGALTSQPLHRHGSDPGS
Chain of Nuclear receptor subfamily 1 group I member 2 (Homo sapiens) (O75469 whole entry, looked up): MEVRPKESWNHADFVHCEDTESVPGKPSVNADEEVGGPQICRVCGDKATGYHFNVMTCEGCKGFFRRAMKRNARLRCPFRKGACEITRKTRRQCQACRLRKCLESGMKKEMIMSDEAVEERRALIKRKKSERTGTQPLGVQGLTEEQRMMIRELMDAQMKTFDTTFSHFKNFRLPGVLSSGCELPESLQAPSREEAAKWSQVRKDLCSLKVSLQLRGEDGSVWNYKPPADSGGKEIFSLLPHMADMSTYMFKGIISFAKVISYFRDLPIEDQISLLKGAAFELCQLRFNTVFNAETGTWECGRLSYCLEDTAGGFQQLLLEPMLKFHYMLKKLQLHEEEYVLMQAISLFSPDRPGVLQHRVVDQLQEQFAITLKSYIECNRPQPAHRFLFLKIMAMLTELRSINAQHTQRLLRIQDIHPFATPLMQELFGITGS
Chain of Cytochrome P450 2C9 (Homo sapiens) (P11712 whole entry, looked up): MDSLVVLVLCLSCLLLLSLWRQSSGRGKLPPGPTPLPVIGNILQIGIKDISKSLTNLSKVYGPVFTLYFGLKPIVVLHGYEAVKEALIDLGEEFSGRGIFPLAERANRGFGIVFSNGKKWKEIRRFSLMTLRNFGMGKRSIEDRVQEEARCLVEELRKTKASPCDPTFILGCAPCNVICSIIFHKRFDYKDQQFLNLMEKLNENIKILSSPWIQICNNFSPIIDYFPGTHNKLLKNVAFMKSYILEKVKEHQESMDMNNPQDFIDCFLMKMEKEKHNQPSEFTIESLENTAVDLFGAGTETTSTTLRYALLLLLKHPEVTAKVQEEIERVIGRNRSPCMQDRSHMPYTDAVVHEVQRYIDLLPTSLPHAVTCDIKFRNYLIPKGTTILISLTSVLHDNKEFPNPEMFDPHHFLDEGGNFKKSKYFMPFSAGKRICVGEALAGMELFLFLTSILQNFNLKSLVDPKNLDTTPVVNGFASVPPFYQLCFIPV
Chain of Cytochrome P450 2D6 (Homo sapiens) (P10635 whole entry, looked up): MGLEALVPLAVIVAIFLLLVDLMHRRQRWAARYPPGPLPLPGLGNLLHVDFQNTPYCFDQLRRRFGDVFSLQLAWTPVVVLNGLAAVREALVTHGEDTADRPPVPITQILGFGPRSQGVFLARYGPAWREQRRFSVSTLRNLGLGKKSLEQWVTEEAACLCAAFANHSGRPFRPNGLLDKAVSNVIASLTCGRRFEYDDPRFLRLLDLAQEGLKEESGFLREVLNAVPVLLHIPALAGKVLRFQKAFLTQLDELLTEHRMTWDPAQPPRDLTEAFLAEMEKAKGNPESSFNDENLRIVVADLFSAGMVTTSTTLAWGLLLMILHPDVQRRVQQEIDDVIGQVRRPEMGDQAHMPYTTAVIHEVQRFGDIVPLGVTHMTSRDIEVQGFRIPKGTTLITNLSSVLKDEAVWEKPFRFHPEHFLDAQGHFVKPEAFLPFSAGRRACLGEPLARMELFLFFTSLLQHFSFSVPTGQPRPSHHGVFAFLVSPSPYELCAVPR

Consider `COC(C)CCO` (stereo not given), for which the Potency result in [1], in [2], in [4], in experiment [5], in experiment [6] and in experiment [7] was “inactive” in each case. Further, the Potency result in experiment [8], in experiment [9], in experiment [10] and in experiment [11] was “inactive” throughout. Also, in [3], the molecule was called inactive.
As to `C=CCc1cc(OC)c(O)c(C(=O)NCCO)c1`, the Potency result in [1], in [2], in [4], in experiment [5], in [12] and in experiment [13] was “inactive” each time. In addition, the Potency result in [8], in [10] and in [11] was “inactive” throughout. Moreover, in experiment [3], the molecule was called inactive.
Turning to `CCCCN1C[C@H](O)[C@@H](O)[C@H](O)[C@H]1CO`, the Potency entry in [1], in experiment [2], in experiment [4], in experiment [5], in experiment [12] and in [13] was “inactive” each time. Further, the Potency entry in [6], in experiment [8], in [9], in experiment [10] and in [11] was “inactive” each time. For the same molecule, the result in experiment [3] was inactive.
As to `Cc1cn([C@@H]2O[C@H](CO)[C@@H](O)[C@@H]2F)c(=O)[nH]c1=O`, the Potency entry in experiment [1], in [2], in experiment [4], in [5], in experiment [6] and in [7] was “inactive” throughout. In addition, the Potency result in experiment [8], in [9], in experiment [10] and in experiment [11] was “inactive” each time. Further, in experiment [3], the call was inactive.
Consider `O=C(C(Cl)Cl)N1CCOC12CCCCC2`, for which the Potency result in experiment [1], in experiment [6], in experiment [9], in experiment [10] and in [11] was “inactive” each time. Besides, the Potency was 61.1 µM (active) in experiment [2]; 61.1 µM (active) in experiment [4]; 34.4 µM (active) in experiment [5]; 39.9 µM (active) in [7]; 63.3 µM (active) in [8]. Moreover, in experiment [3], the call was inactive.
`COc1cc(C)ccc1C(C)C`: the Potency result in experiment [1], in [2], in experiment [4], in [5], in [6] and in experiment [7] was “inactive” throughout. Further, the Potency entry in [8], in experiment [9], in experiment [10] and in [11] was “inactive” in each case. The molecule was classed as inactive in [3].
With `CCCc1c2oc(C(=O)O)cc(=O)c2cc2c(=O)cc(C(=O)O)n(CC)c12`, the Potency result in experiment [1], in [2], in [4], in experiment [5], in experiment [6] and in [7] was “inactive” each time. The Potency entry in experiment [8], in experiment [9], in [10] and in [11] was “inactive” in each case. The result in [3] was inactive.
Consider `CCN(O)CC`, for which the Potency entry in experiment [1], in experiment [4], in experiment [6], in experiment [7], in experiment [8] and in experiment [9] was “inactive” in each case. Also, the Potency entry in experiment [10] and in experiment [11] was “inactive” each time. Besides, the values for the Potency in [2] and in experiment [5] were 26.7 µM (active) and 59.8 µM (active), respectively. For the same molecule, the molecule was called inactive in [3].
As for `CC(C)OC(C)C`, the Potency result in experiment [1], in [2], in experiment [4], in experiment [5], in experiment [6] and in experiment [7] was “inactive” each time. The Potency result in experiment [8], in experiment [9], in experiment [10] and in experiment [11] was “inactive” each time. The molecule was classed as inactive in experiment [3].
As for `COc1ccc(Nc2ccc(OC)cc2)cc1`, the Potency entry in experiment [1], in experiment [2], in experiment [4] and in experiment [10] was “inactive” throughout. Further, the outcome in experiment [3] was inactive. In addition, the Potency is 24.8 µM (active) in experiment [5]; 36.2 µM (active) in experiment [6]; 2.29 µM (active) in experiment [7]; 16.2 µM (active) in experiment [8]; 18.2 µM (active) in [9]; 18.2 µM (active) in experiment [11].
